# Source: PubChem (National Center for Advancing Translational Sciences (NCATS))
# In the library only some 7.5% were active in any assay of this set; here they are far more common.
# B2AR arrestin = beta2AR (human) beta-arrestin recruitment activity; beta-arrestin recruitment to beta2AR, cell-based reporter; P07550; Potency, µM (doses to about 46.1 µM), for inactives: at the top dose activation, usual class: activators; 0.02% of 330,000 active;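 further: potency means the concentration at half of the fitted maximal effect; 0% = DMSO controls and full agonism = EC100 isoproterenol or metaproterenol; nearly all actives have a fitted effect of over 65% in size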
# RORgamma inh = blocks mouse ROR gamma transcriptional activity | P51450 | Potency, µM (doses to about 53.6 µM), for the others: top-dose activity change, negative = inhibition, hits mostly inhibitors | Drosophila S2 Gal4-RORgamma UAS-luciferase reporter, 20 h | AID 2551 | 5.4% of 310,000 active; further: potency means the concentration at half of the fitted maximal effect; nearly all actives have a fitted effect of over 60% in size
#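 Stable Schneider cell line, Gal4 DNA-binding domain fused to ROR gamma, UAS-luciferase. Cmpd 1 hr RT → CuSO4 700 uM final → 20 hr RT → luciferase reagent 10 min → luminescence.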
# ELG1 repair inh = ELG1-dependent DNA repair inhibition; Potency, µM (series often up to 46.1 µM), for inactives: at the highest dose activity change, negative = inhibition, most hits filed as inhibitors; HEK293T ELG1-luciferase reporter, luminescence, 16 h; DNA damage induced by 5-fluorouridine; 2.3% of 330,000 active; further: potency means the concentration at half of the fitted maximal effect; nearly all actives have a fitted effect of over 55% in size
#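 Step one: seed 2,000 cells per well. Step two: pin-transfer compound or DMSO alongside 5-fluorouridine. Step three: incubate 16 hr, 37 °C, 5% CO2. Step four: add ONE-Glo, wait 30 min, read luminescence.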
# TSHR antag = human thyrotropin receptor antagonism. P16473. TSHR-expressing cells, TSH-stimulated cAMP HTRF, 2 h; active compounds read low. activity change, negative = inhibition, % at 11.5 µM. 0.2% of 330,000 active;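 active means activity change below a set negative limit, meaning inhibition stronger than a set level, cut at about -70% in these data; inconclusive means activity change between two set negative limits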
# Target sequence (P16473 whole entry, looked up): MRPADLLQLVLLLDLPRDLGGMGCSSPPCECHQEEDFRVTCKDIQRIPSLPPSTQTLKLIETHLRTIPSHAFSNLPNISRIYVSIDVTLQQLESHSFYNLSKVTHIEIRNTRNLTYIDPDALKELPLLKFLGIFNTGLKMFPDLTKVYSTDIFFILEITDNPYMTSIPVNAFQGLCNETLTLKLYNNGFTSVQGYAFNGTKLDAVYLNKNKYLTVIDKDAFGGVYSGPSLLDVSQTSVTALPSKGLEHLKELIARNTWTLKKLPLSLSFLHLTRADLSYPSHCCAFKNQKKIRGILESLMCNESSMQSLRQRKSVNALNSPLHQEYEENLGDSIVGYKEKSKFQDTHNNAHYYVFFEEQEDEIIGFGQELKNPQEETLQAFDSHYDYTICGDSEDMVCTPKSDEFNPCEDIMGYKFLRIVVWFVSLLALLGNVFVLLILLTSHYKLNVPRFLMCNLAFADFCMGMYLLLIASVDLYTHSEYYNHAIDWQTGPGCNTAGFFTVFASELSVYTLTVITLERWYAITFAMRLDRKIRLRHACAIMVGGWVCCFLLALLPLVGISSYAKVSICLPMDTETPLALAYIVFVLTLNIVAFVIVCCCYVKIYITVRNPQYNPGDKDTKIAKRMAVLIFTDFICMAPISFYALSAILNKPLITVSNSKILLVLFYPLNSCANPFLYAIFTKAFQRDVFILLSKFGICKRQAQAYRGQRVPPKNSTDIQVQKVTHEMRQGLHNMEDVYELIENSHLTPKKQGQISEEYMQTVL
#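 Inhibition of cAMP made by TSHR-expressing cells under TSH stimulation (4nM final, EC80; 2 h, 37 deg C) is quantified with a one-step lysis HTRF kit, anti-cAMP cryptate versus cAMP-d2.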
# Gal4-VP16 FLuc = counter-screen for ROR gamma inhibitors: Gal4-VP16 reporter; Drosophila S2 Gal4-VP16 UAS-luciferase, luminescence, 20 h; Potency, µM (titrated, usually from 53.6 µM), for inactives: top-dose activity, negative = inhibition, usual class: inhibitors; 3.5% of 310,000 active; AID 2546;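 further: Gal4-VP16 expression switched on by copper sulfate through the metallothionein promoter; potency means the concentration at half of the fitted maximal effect; nearly all actives have a fitted effect of over 50% in size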
# ELG1 FLuc counter = luciferase inhibition in cell-free luciferin readout for ELG1 hits. shares compounds with ELG1 repair inh. cell-free firefly luciferase luminescence counter-screen, ViewLux. Potency, µM (top dose mostly 46.1 µM), for inactives: top-dose activity change, negative = inhibition, usual class: inhibitors. 3% of 350 active. AID 624247; further: potency means the concentration at half of the fitted maximal effect
# ELG1-Luc inh = inhibits ELG1-dependent DNA repair in HEK293T cells, confirmed; shares compounds with ELG1 repair inh; HEK293T ELG1-luciferase levels, luminescence; cells co-treated with 5-fluorouridine; Potency, µM (doses to about 46.1 µM), without a hit: at the top dose activity change, negative = inhibition, usual class: inhibitors; 68% of 670 active; AID 624248; further: potency means the concentration at half of the fitted maximal effect; nearly all actives have a fitted effect of over 55% in size
# ELG1-Luc MMS = MMS-stimulated human ELG1 repair inhibition, confirmed; Potency, µM (doses to about 46.1 µM), inactives show at the highest dose activity change, negative = inhibition, hits mostly inhibitors; 53% of 670 active; HEK293T luciferase-tagged ELG1 level, MMS stimulated; shares compounds with ELG1 repair inh; AID 624249; further: potency means the concentration at half of the fitted maximal effect; nearly all actives have a fitted effect of over 60% in size
# ELG1 5FU viab = confirmation of ELG1 repair inhibitors: viability with 5FU. shares compounds with ELG1 repair inh. Potency, µM (doses to about 46.1 µM), inactives show at the top dose activity change, negative = viability loss, usual class: cytotoxic. cell viability with 5-FU, ELG1-dependent repair. 670 tested, under 10 active;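 further: ELG1-luc HEK293T cells cotreated with 5-fluorouridine at 10 µM final; potency means the concentration at half of the fitted maximal effect; viability measured 16 h after compound addition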
# ELG1 MMS cell = confirmation of ELG1 repair inhibitors: viability with MMS; shares compounds with ELG1 repair inh; Cell viability with MMS, ELG1-dependent DNA repair; Potency, µM (top dose mostly 46.1 µM), for inactives: top-dose activity change, negative = viability loss, actives largely listed as cytotoxic; 33% of 670 active; AID 624251;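 further: ELG1-luc HEK293T cells co-treated with 10 µM MMS; potency means the concentration at half of the fitted maximal effect; viability read 16 h after compound addition; nearly all actives have a fitted effect of over 60% in size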
# Cell viab unstim = unstimulated viability counter-screen for ELG1 repair hits | 8% of 900 active | cell viability counter-screen, unstimulated, luminescence | Potency, µM (titrated, usually from 45.9 µM), for the others: top-dose activity change, negative = loss of viability, most hits filed as cytotoxic | shares compounds with ELG1 repair inh;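 further: potency means the concentration at half of the fitted maximal effect; compound exposure lasted 16 hours before reading; nearly all actives have a fitted effect of over 55% in size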
# FLuc enzyme = inhibits purified firefly luciferase, counter-screen for ELG1 hits; shares compounds with ELG1 repair inh; purified firefly luciferase, luminescence counter-screen; Potency, µM (highest dose often 57.5 µM), inactives show at the highest dose activity, negative = inhibition, actives largely listed as inhibitors; 10% of 350 active; AID 624253; further: potency means the concentration at half of the fitted maximal effect
# Active calls of the source: *; ? = inconclusive; · = no result shown; ! = a repeat was not active; [ ] = another dose, or the depositor's remark. Unless noted, the call rests on the fitted dose curve; in most records, active means well fitted curve in the direction sought with a large enough effect; inconclusive means small, poorly fitted or top-dose-only effect, or another doubt; inactive means no such curve, though single readings can be large; an effect the other way counts as inactive or inconclusive. Unless noted, on the % scale 0 is the no-effect control and ±100 the full control effect.
SMILES,B2AR arrestin,RORgamma inh,ELG1 repair inh,TSHR antag,Gal4-VP16 FLuc,ELG1-Luc inh,ELG1-Luc MMS,ELG1 5FU viab,ELG1 MMS cell,Cell viab unstim,others
Cc1ccc(CN(Cc2ccco2)C(=S)Nc2ccccc2C)cc1,0%,?,-11%,-6,-72%,·,·,·,·,·,
Cn1c(=O)c2c(nc(Oc3ccc4ccccc4c3)n2C)n(C)c1=O,0%,18%,4.1µM*,-11,2%,8.9µM*,13µM*,?,?,-4%,
CC1(CCc2ccccc2)NC(=O)N(CC(=O)Nc2c(F)cccc2F)C1=O (stereo not given),0%,·,-1%,-10,·,·,·,·,·,·,
Cc1ccc(S(=O)(=O)N2C[C@@H]3[C@H]4CC[C@H](C4)[C@@H]3[C@@H](C)[C@@H]2C2CCCCC2=O)cc1 (stereo not given in full),0%,·,-1%,3,·,·,·,·,·,·,
Cc1ccc(-c2cc(C(F)F)n3ncc(C(=O)Nc4c(C)nn(Cc5c(Cl)cccc5Cl)c4C)c3n2)cc1,0%,-8%,4.6µM*,8,0%,4µM*,6%,?,2%,-5%,ELG1 FLuc counter=-4%;FLuc enzyme=-5%
CC(C)C[C@H]1COC(c2ccc(Br)cc2)=N1,·,-9%,·,·,0%,·,·,·,·,·,
Cc1c(C(=O)Nc2ccc(F)cc2)oc2ccc(S(=O)(=O)N3CCC4(CC3)OCCO4)cc12,0%,39%,12µM*,-12,-4%,7.1µM*,22µM*,?,25µM*,?,ELG1 FLuc counter=?;FLuc enzyme=-3%
CCCCC[C@H](O)/C=C/[C@@H]1[C@H](C/C=C\CCCC(=O)O)[C@@H](O)C[C@H]1O,·,-15%,·,·,7%,·,·,·,·,·,
C(=C\c1ccc2ccccc2n1)/c1ccc2ccccc2n1,·,·,·,·,·,·,·,·,·,3%,ELG1 FLuc counter=39%;FLuc enzyme=0.29µM*
O=C(N/N=C/c1cc2c(cc1Cl)OCO2)c1ccc2c(c1)OCCO2,0%,-3%,?,1,7%,·,·,·,·,·,
O=C(NCC1CCCN(C(=O)CN2CCCCC2)C1)c1ccccc1Cl (stereo not given),0%,?,?,-9,15%,·,·,·,·,·,
O=C(O)c1ccc(Cl)cc1Cl,·,0%,·,·,20%,·,·,·,·,·,
Cc1ccc(CCNC(=O)C2CCN(S(=O)(=O)c3ccc4nc5c(c(C(=O)O)c4c3)CCCC5)CC2)cc1,0%,21%,0%,-12,2%,·,·,·,·,·,
COc1ccc(-c2nc3ccc(C(=O)NCC(OC)OC)cc3nc2-c2ccc(OC)c(OC)c2)cc1OC,-1%,-1%,1µM*,0,-3%,0.71µM*,8%,?,?,2%,
COc1ccc(Cl)cc1NC(=O)C(C)OC(=O)c1ccc(NS(=O)(=O)c2ccc3[nH]c(=O)[nH]c3c2)cc1 (stereo not given),0%,32%,2.9µM*,-15,1%,2.8µM*,3%,?,-2%,-5%,
Cc1cccc(C(=O)OCC(=O)N2CCCCCC2)c1O,0%,·,?,27,·,·,·,·,·,?,
CCCCC[C@]12Cc3cc(OC)c(OC)cc3[C@H](O1)c1c(cc(C)oc1=O)O2,0%[9.22 µM],1%[10 µM],·,·,1%[10 µM],·,·,·,·,·,
COc1ccc(/C=C/C(=O)Nc2cc(C(F)(F)F)ccc2Cl)cc1,0%,-4%,10%,-10,-18%,·,·,·,·,·,
CC(=O)N1CCN(CC(=O)Nc2ccccc2C(=O)Nc2ccccc2)CC1,0%,·,?,0,·,3.5µM*,43%,?,-2%,-1%,
COc1ccc(-c2sc(Nc3ccccc3)n[n+]2-c2ccc(F)cc2)c(OC)c1OC,-1%,-2%,7%,17,-4%,·,·,·,·,·,
Cc1nc(N)nc(N)c1/C=C/C(C)(C)c1ccc(Cl)cc1,0%,?,0.23µM*,-4,?,7.9µM*,14µM*,?,?,0.056µM*,ELG1 FLuc counter=?;FLuc enzyme=6%
O=C(CN1CCNCC1)NCCSc1ccc(Cl)cc1,0%,-13%,?,-3,0%,·,·,·,·,·,
Cc1ccc(NC(=O)c2ccc(OC(=O)c3cc4ccccc4o3)cc2)cc1,0%,1%,?,4,?,·,·,·,·,-1%,ELG1 FLuc counter=65%;FLuc enzyme=?
COc1ccc2cc3c(N)nn(C(=O)c4ccccc4[N+](=O)[O-])c3nc2c1,0%,?,2.3µM*,-33,-21%,1.8µM*,14µM*,4%,?,?,
CCOc1ccc(C(=O)Nc2cc3c(cc2N2CCCC2)n(CC)c(=O)n3CC)cc1OCC,0%,-32%,?,6,-4%,16µM*,?,12%,?,?,ELG1 FLuc counter=2%;FLuc enzyme=-8%
CCOCCOC(=O)Cn1cnc2scc(-c3ccc(C)cc3)c2c1=O,0%,19%,-14%,6,0%,·,·,·,·,·,
CCn1cc(C(=O)NCCCOC)c(=O)c2cc(S(=O)(=O)N3CCC(C)CC3)ccc21,0%,-5%,-28%,0,4%,·,·,·,·,·,
CC(=O)OC[C@H]1O[C@@H](O/N=C(\C)CCN2CCc3nc(-c4ccccc4)c(-c4ccccc4)cc3C2)[C@H](OC(C)=O)[C@@H](OC(C)=O)[C@H]1OC(C)=O,·,20%[10 µM],·,·,-8%[10 µM],·,·,·,·,·,
CCCC[C@H]1CCCO[C@@](C(=O)NCc2cc(C)n(C)n2)(C(F)(F)F)C1,·,-7%,·,·,-9%,·,·,·,·,·,
